Records with an inconclusive call do not appear. Calls of active or inactive are those of the source. Unless noted, calls follow the shape of the dose curve; as a rule, active = well fitted cell-killing curve with a large enough effect in the repeat runs; inconclusive = weak or mixed curves; inactive = flat fitted curve, though single readings scatter.
% is scaled to controls: 0 for no effect and ±100 for the full control effect.

The first assay deals with Androgen receptor (Homo sapiens) (UniProt P10275). The assay can be described thus: qHTS assay to identify small molecule agonists of the androgen receptor (AR) signaling pathway in the presence of an antagonist (AID 1259381; calls by dose curve; also: nearly all actives have a fitted effect of over 15% in size). The conditions noted are these: MDA-kb2 MMTV-luciferase, AR agonist + nilutamide, 16 h; series mostly up to 92.4 µM. Summed up: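 Using human MDA-kb2 cells with an MMTV promoter–luciferase construct (AR and GR response elements), agonist activity is scored under 3.0uM nilutamide (final) co-treatment; 16hr incubation, 37C, luminescence readout via ONE-Glo.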
Sequence of Androgen receptor (Homo sapiens) (P10275 whole entry, looked up): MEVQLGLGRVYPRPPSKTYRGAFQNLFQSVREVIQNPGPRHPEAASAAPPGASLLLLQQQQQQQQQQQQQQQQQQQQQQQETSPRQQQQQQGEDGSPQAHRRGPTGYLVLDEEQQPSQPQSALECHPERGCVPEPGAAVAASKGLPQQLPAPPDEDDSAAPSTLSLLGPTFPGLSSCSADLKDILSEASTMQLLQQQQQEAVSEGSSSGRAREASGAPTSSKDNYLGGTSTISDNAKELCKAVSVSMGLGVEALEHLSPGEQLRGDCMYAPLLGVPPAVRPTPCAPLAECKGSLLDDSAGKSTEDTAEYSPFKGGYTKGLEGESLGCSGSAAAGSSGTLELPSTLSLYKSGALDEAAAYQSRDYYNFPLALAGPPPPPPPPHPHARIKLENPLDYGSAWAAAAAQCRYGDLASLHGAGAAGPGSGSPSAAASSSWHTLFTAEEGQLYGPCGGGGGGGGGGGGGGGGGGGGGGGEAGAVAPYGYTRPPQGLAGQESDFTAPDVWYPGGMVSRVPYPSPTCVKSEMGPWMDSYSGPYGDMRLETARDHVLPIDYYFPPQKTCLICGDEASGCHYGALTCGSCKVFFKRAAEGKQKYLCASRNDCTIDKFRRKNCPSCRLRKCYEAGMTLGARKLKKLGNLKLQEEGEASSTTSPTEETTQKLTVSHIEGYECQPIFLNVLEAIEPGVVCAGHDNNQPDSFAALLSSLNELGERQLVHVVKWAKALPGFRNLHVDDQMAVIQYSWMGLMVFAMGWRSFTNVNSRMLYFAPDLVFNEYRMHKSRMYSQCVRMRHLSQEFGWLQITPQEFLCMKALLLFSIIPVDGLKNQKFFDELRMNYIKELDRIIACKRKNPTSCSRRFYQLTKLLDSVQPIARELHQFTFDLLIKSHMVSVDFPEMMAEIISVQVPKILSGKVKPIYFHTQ
As to `CN(C)c1cc(NC(=O)CNC(C)(C)C)c(O)c2c1C[C@H]1C[C@H]3[C@H](N(C)C)C(=O)C(C(N)=O)=C(O)[C@@]3(O)C(=O)C1=C2O`, the result was inactive.

For the compound `O=C[C@@H](O)[C@H](O)[C@H](O)CO`, the outcome was inactive.

On to `Cc1cc(=O)oc2cc(O[C@@H]3SC[C@@H](O)[C@H](O)[C@H]3O)ccc12`, for which the result was inactive.

For `NNC(=O)OCc1ccccc1`, the outcome was inactive.

Consider `CCCCCCCCCCCCCCCCN(C)C`, for which the activation was -0.033% [at 8.39 µM] (inactive).

Turning to `CCc1ncc(C)[nH]1`, the result was inactive.

For `O=C1c2ccccc2C(=O)N1CO`, the outcome was inactive.

As to `COC(=O)c1cc(Cl)c(NC(C)=O)cc1OC`, the outcome was inactive.

For the compound `Cc1ccc2cccnc2c1`, the outcome was inactive.

In the case of `COc1cc(OC)cc(OC)c1`, the result was inactive.

As for `Cc1ccc(N)nc1`, the result was inactive.

System in the next assay: not listed separately
In words: qHTS assay to identify small molecule antagonists of the estrogen receptor beta (ER-beta) signaling pathway - cell viability counter screen (AID 1259382). Also: nearly all actives have a fitted effect of over 55% in size. The conditions noted are these: ER-beta-UAS-bla HEK293T viability, CellTiter-Glo luminescence, 16 h; series mostly up to 92.4 µM. Summed up:
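Agonist-stimulated (1nM E2) ER-beta-UAS-bla HEK293T cells are incubated with library compounds for 16 hr at 37C. Cell viability is then assessed in the reporter-assay wells by adding CellTiter-Glo and reading luminescence after 30 min.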
Regarding `CN(C)c1cc(NC(=O)CNC(C)(C)C)c(O)c2c1C[C@H]1C[C@H]3[C@H](N(C)C)C(=O)C(C(N)=O)=C(O)[C@@]3(O)C(=O)C1=C2O`, the call was inactive.

Consider `O=C[C@@H](O)[C@H](O)[C@H](O)CO`, for which the outcome was inactive.

`CCCCS`: the compound was called inactive.

Regarding `C=COCCCCO`, the outcome was inactive.

Turning to `CN1C(CCl)Nc2cc(Cl)c(S(N)(=O)=O)cc2S1(=O)=O` (centres undefined), the compound was classed as inactive.

As for `CCCCN1C(=O)c2ccccc2C1=O`, the result was inactive.

For the compound `Cc1cc(=O)oc2cc(O[C@@H]3SC[C@@H](O)[C@H](O)[C@H]3O)ccc12`, the outcome was inactive.

`C/C=C(\C)C=O`: the compound was classed as inactive.

`COc1cnc(NS(=O)(=O)c2ccc(N)cc2)nc1`: the call was inactive.

In the case of `COC(=O)/C=C(\C)CCC=C(C)C`, the compound was classed as inactive.

As to `Cc1cc(O)c(Cl)cc1C`, the compound was classed as inactive.

`NNC(=O)OCc1ccccc1`: the compound was called inactive.

Take `CC(=O)c1c(C)cc(C(C)(C)C)cc1C`: the compound was classed as inactive.

Turning to `COc1ccc2cc(CCC(C)=O)ccc2c1`, the outcome was inactive.

Consider `CN(C)CCc1c[nH]c2ccc(CS(=O)(=O)N3CCCC3)cc12`, for which the result was inactive.

For `CCOC(=O)CN1CCCC1=O`, the outcome was inactive.

In the case of `CCCCCCCCCCCCCCCCN(C)C`, the activity change, negative = cytotoxicity was 6.11% [at 8.39 µM] (inactive).

In the case of `C[C@@H]1NC(=O)[C@@H](N)CNC(=O)[C@H](C2CCNC(N)=N2)NC(=O)/C(=C/NC(N)=O)NC(=O)[C@H](CNC(=O)C[C@@H](N)CCCN)NC1=O` (some centres undefined), the activity change, negative = cytotoxicity was 4.08% [at 0.349 µM] (inactive).

As to `CCCCC(O)/C=C(C)/C=C/C=C/C(=O)N1CCCC1=O` (centres undefined), the compound was classed as inactive.

As to `CCc1ncc(C)[nH]1`, the compound was classed as inactive.

In the case of `CCCCCCCCCCCC(C)=O`, the outcome was inactive.

Take `CC[C@@]1(c2ccccc2)NC(=O)N(C)C1=O`: the outcome was inactive.

With `CCCC(=O)OC`, the outcome was inactive.

Consider `CC(C)(C)OC=O`, for which the call was inactive.

Consider `Cc1cc(C)c(N)c(Cl)c1`, for which the outcome was inactive.

In the case of `C=CCON/C(CCC)=C1\C(=O)CC(C)(C)C(C(=O)OC)=C1O`, the result was inactive.

As to `CN1CCN(C(=O)C2CCCCC2)CC1`, the outcome was inactive.

Regarding `O=C1c2ccccc2C(=O)N1CO`, the compound was called inactive.

As for `C=CC(C)(CCC=C(C)C)OC(=O)C(C)C` (centres undefined), the outcome was inactive.

Consider `CCOC(=O)CC(C(C)=O)C(C)=O`, for which the compound was classed as inactive.

Consider `COC(=O)c1cc(Cl)c(NC(C)=O)cc1OC`, for which the result was inactive.

Consider `Cc1nnc(C(=O)NC(C)(C)c2nc(C(=O)NCc3ccc(F)cc3)c(O)c(=O)n2C)o1`, for which the compound was classed as inactive.

For the compound `Cc1ccc2cccnc2c1`, the compound was called inactive.

In the case of `CCCCN(CCCC)CCCCCCN(CCCC)CCCC`, the compound was classed as inactive.

As to `CC1(C)S[C@@H]2[C@H](NC(=O)Cc3ccccc3)C(=O)N2[C@H]1C(=O)O` (tested in a mixture with another compound), the call was inactive.

`CCN1CCN(C(=O)N[C@@H](C(=O)N[C@@H]2C(=O)N3C(C(=O)O)=C(CSc4nnnn4C)CS[C@H]23)c2ccc(O)cc2)C(=O)C1=O`: the compound was called inactive.

For `COc1cc(OC)cc(OC)c1`, the outcome was inactive.

For `Cc1ccc(N)nc1`, the result was inactive.

For the origin of these results see PubChem BioAssay (Tox21).
